# Data: PubChem BioAssay
# Assays:
# [1] = inhibitors of PAF-induced NFkB signaling in CF airway cells, dose response, cell-based, uHTS hits, panel, cytotoxicity readout (AID 624344); conditions: CF bronchial epithelial cells, PAF-induced NFkB reporter inhibition, with PAF, run 1; at 79 µM (top of the series) unless noted
# [2] = as above; conditions: CF bronchial epithelial cells, PAF-induced NFkB reporter inhibition, with PAF, run 2; at 79 µM (top of the series) unless noted
SMILES,inhibition [1],inhibition [2]
CN(C)c1ccc(C(C(=O)NC2CCCCC2)N(Cc2ccco2)C(=O)c2snc(C(N)=O)c2N)cc1 (stereo unspecified),105%,102%
CNc1ccc2ncc(-c3ccc(OC)c(OC)c3)n2n1,106%,118%
c1cc(-c2cnc3cccnn23)c2cccnc2c1,114%,105%
C[C@H]1Cn2cnc(C(=O)Nc3cccc(Cl)c3)c2C(=O)N1,105%,104%
CCN1CCN(Cc2ccc(NC(=O)c3ccc(C)c(NC(=O)N4CCNC4=O)c3)cc2C(F)(F)F)CC1,103%,119%
CC1(Cc2ccc(F)cc2)C(=O)Nc2ccc(-c3cccnc3)cc21 (stereo unspecified),98.2%,108%
Cc1cccc(NC(=O)c2cc(-c3ccc(C)s3)nc3ccccc23)n1,98.5%,95.4%
CCN(c1ccc(OC)cc1)c1ncnc2nc[nH]c12,108%,98%
O=C(Nc1nnc(C(F)(F)F)s1)c1ccc(Br)s1,114%,74.5%
CC(=O)Oc1ccccc1C(=O)Oc1ccc(/C=N/n2cnnc2)cc1,106%,105%
O=c1c(-c2c(O)cc(O)c3c2O[C@H](c2ccc(O)cc2)CC3)c(-c2ccc(O)cc2)oc2cc(O)cc(O)c12,105%,102%
CC1CCN(CC(CS(=O)(=O)c2ccc([N+](=O)[O-])cc2)N2CCC(C)CC2)CC1 (stereo unspecified),101%,104%
Cc1ccc(Cl)cc1-c1cc(C(=O)NCc2cc(C(F)(F)F)cc(C(F)(F)F)c2)[nH]n1,84.9%,96.5%
O=C(NNc1ccccc1Br)C(O)(c1cccc(C(F)(F)F)c1)c1cccc(C(F)(F)F)c1,103%,104%
O=C1Cc2c([nH]c3ccc(Br)cc23)-c2ccccc2N1,94.6%,80.1%
CC(=O)c1ccc(-n2c(C)c(C(C)=O)c3cc(O)ccc32)cc1,56.2%,74.6%
COc1ccc2nc(Nc3nc(CSc4nc5ccccc5[nH]4)cc(=O)[nH]3)nc(C)c2c1,108%,102%
O=C(CCl)N(Cc1cc(=O)[nH]c2ccccc12)c1ccccc1,68.3%,83.6%
CCCCCOC(=O)c1[nH]c2c(c1C)C(=O)CC(c1ccco1)C2 (stereo unspecified),75%,62.8%

SMILES,inhibition [1],inhibition [2]
O=C(/C=C/c1cccc([N+](=O)[O-])c1)NC(=S)Nc1ccc(CN2CCOCC2)cc1,100%,112%
Cc1cc(C)cc(NS(=O)(=O)c2ccc(-c3cnc(C4CC4)o3)cc2)c1,110%,106%
CC(C)=CCc1c(O)cc(O)c2c1OC(c1ccc(O)cc1)CC2=O (stereo unspecified),93.2%,108%
Cc1ccnc(NC(=O)CSc2cc(=O)n(C)c3ccccc23)c1,103%,110%
Cc1ccccc1C(=O)N1CCN(c2ccc(NC(=O)CSc3ccc(Cl)cc3)cc2)CC1,77.6%,71.9%
O=S(=O)(c1ccc(Br)cc1)c1cnc2ccccc2n1,100%,106%
Cc1ccc(S(=O)(=O)/N=C(\CCl)N2CCOCC2)cc1,110%,102%
CCOc1ccc(C(C(=O)NC2CCCC2)N(C(=O)c2snc(C(N)=O)c2N)c2cccc(O)c2)cc1 (stereo unspecified),105%,96.6%
COc1ccc(-c2oc3ccc(-c4ccc(OC)nc4)cc3c2C#CC2(O)CCCCC2)cc1,103%,103%
CC(=O)Oc1ccc(N(C(C)=O)S(=O)(=O)c2ccc(Cl)cc2)c2ccccc12,99.9%,108%
C/C(=N/NC(=O)c1cccs1)c1ccc(NC(=O)COc2ccc(Cl)cc2)cc1,87%,72.9%
CCOC(=O)/C=c1/s/c(=C\c2c(OC)ccc3ccccc23)c(=O)n1CC(=O)NCC1CCCO1 (stereo unspecified),-195%,46.6% [at 39.5 µM]
O=C(NNC(=S)Nc1cccc(C(F)(F)F)c1)c1cccc(Cl)c1,115%,93.8%
CS(=O)(=O)Nc1cccc(-c2cc(NC=O)c3ncc(-c4ccc(F)cc4)n3c2)c1,84%,88.3%
COc1ccccc1NS(=O)(=O)c1cccc(-n2c(O)c(C=Nc3ccccc3C(=O)O)c3ccccc3c2=O)c1,105%,85%
O=C(NCc1cccnc1)/C(=C\c1ccc(-c2cccc(Cl)c2)o1)S(=O)(=O)c1ccccc1,101%,99.2%
C=CC[C@]12CC=CC(=O)[C@@]1(O)O[C@H](c1ccc(OC)c(OC)c1)[C@H]2C,110%,87.5%
COc1ccc(OC)c(C2CC(=O)c3c([nH]c(C(=O)OC(C)C)c3C)C2)c1 (stereo unspecified),51.7%,64.2%
COc1ccc(-c2cn[nH]c2-c2ccc(OCc3ccccc3)cc2O)cc1,99.8%,114%
